Assay results as given in PubChem BioAssay AID488969 (Vanderbilt High Throughput Screening Facility, 2010).
Over roughly 110,000 compounds, “z-score” has its median near -0.1; the highest 2% begin near 2. This excerpt belongs to a sample that is enriched for the highest values. Calls of active or inactive are those of the source.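 Rule for the calls: active = z-score in the third read window above 3 or below -3; inactive = the rest.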

Target: Metabotropic glutamate receptor 8 (Rattus norvegicus) (UniProt P70579)
Sequence (P70579 whole entry, looked up): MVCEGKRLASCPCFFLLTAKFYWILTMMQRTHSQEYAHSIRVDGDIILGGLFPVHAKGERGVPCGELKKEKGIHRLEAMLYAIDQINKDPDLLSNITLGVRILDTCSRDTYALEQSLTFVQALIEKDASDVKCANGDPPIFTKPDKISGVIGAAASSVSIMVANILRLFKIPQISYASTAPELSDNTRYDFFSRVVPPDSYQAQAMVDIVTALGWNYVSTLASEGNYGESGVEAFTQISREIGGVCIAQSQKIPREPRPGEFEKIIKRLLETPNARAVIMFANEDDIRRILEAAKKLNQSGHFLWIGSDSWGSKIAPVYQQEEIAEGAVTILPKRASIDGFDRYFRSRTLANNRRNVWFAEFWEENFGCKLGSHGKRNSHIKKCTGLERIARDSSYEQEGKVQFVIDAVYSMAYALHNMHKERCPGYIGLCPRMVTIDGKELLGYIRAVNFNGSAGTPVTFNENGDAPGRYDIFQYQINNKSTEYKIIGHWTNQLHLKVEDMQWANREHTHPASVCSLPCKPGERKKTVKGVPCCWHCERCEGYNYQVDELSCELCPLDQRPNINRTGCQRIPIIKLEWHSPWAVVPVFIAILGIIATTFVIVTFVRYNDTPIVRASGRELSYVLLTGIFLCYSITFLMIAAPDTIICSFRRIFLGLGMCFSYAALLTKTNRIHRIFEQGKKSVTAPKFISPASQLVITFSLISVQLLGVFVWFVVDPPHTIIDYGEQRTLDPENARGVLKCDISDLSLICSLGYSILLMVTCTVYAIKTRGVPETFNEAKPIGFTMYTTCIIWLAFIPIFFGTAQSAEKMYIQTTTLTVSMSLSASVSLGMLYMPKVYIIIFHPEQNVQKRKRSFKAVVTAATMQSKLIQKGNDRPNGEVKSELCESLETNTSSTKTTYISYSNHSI
Experiment: rat mGluR8 modulators via GIRK flux, primary screen, cell-based, thallium flux, HTS (AID 488969)
Conditions: HEK293 rat mGluR8, GIRK (G protein-gated inwardly rectifying potassium channel) thallium flux, FluoZin2; at 10 µM; stronger effect = higher value; submaximal glutamate (EC20) added with thallium

Compared with `FC(F)(F)c1cnc2c(c1)Nc1ccccc1S2`, `O=C(CSc1ncnc2c1cnn2CCc1ccccc1)Nc1cccc(C(F)(F)F)c1` is lower in z-score: 0.635 for the first, -0.203 for the second.

First: N#Cc1c(-n2cccc2/C=N/O)sc2c1CCCC2
Second: C=CCNCc1cccn1-c1sc2c(c1C#N)CCCC2
The z-score of the first is lower: -0.27 for the first, 2.43 for the second.

Going from `Cc1ccc(C)n1-c1sc2c(c1C#N)CCCC2` to `N#Cc1c(NC(=O)CSc2nc(-c3ccccc3)cc(C(F)(F)F)n2)sc2c1CCC2`, the z-score rises from -0.0485 to 0.0217.

Going from `Oc1ccccc1C1=Nc2ccccc2N=C(c2cccs2)C1` to `c1ccc(-n2c(SCc3nc(-c4cccs4)no3)nnc2-c2ccco2)cc1`, the z-score falls from 0.0299 to -1.55.

Compared with `O=C(CSc1nnc2n1CCCN2C(=S)Nc1ccc(Cl)cc1)c1ccccc1`, `O=C(/C=C/c1ccc(Cl)cc1Cl)NC(=S)Nc1ccc(CN2CCOCC2)cc1` is higher in z-score: -0.14 for the first, 0.0804 for the second.

First: CN(c1ccc(C(=O)NCCSCc2ccco2)cc1)S(C)(=O)=O
Second: CCCCNC(=O)Nc1ccccc1C(=O)NCc1ccco1
The z-score of the first is lower: -0.396 for the first, 0.486 for the second.

First: Cn1c(NC(=O)Cc2cccs2)cc(=O)n(C)c1=O
Second: Cn1c(NC(=O)Cc2ccc(F)cc2)cc(=O)n(C)c1=O
The z-score of the first is lower: 0.422 for the first, 2.79 for the second.

First: Cn1c(NC(=O)CCc2ccccc2)cc(=O)n(C)c1=O
Second: Cn1c(NC(=O)COc2ccccc2)cc(=O)n(C)c1=O
The z-score of the first is lower: -0.492 for the first, 0.597 for the second.

Going from `COc1ccc(CC(=O)Nc2cc(=O)n(C)c(=O)n2C)cc1` to `CCCC(=O)Nc1cc(=O)n(C)c(=O)n1C`, the z-score falls from 2.78 to -0.309.

First: Cc1cccc(CSCCNC(=O)Nc2ccccc2)c1
Second: Cc1cc(NC(=O)COC(=O)c2cccc(OCc3ccccc3)c2)no1
The z-score of the first is lower: -0.872 for the first, 0.388 for the second.

First: CC(=O)NNc1nc(-c2ccc(NC(C)=O)cc2)cs1
Second: COc1cccc2sc(Nc3nc4ccc(NC(C)=O)cc4s3)nc12
The z-score of the first is higher: -0.0151 for the first, -0.147 for the second.

Compared with `CCOC(=O)/C=c1\s/c(=C\c2ccc(C)cc2)c(=O)n1CC(=O)NCc1ccco1`, `CC(=O)N/C(=C/c1ccc(OS(=O)(=O)c2ccc(C)cc2)cc1)C(=O)NCCO` is lower in z-score: 0.0354 for the first, -0.101 for the second.

Compared with `CCOCC(=O)Nc1nnc(C)s1`, `CCOC(=O)c1sc(Nc2nc3c(OC)cccc3s2)cc1C` is lower in z-score: 1.02 for the first, -0.137 for the second.

First: C=C1C2(C(=O)Nc3ccc(SC(F)F)cc3)CCC(C2)C1(C)C (stereo not drawn)
Second: CC12CCC(C(=O)Nc3ccc(SC(F)F)cc3)(CC1=O)C2(C)C (stereo not drawn)
The z-score of the first is higher: 0.546 for the first, 0.519 for the second.

Compared with `CCCCCNCc1ccc(Br)cc1`, `CCCCCn1c(CN(C)Cc2ccccc2)nc2c1c(=O)n(C)c(=O)n2C` is higher in z-score: -0.224 for the first, 0.218 for the second.

First: OCc1cc(CO)c(O)c(CCc2ccccc2)n1
Second: COCCn1c(CN(C)Cc2ccccc2)nc2c1c(=O)n(C)c(=O)n2C
The z-score of the first is higher: 0.171 for the first, -0.377 for the second.

First: COc1cc2nc(-c3cccs3)oc(=O)c2cc1OC
Second: COc1cc(-c2nnc(-c3cccs3)o2)cc(OC)c1OC
The z-score of the first is lower: -0.693 for the first, 2.27 for the second.

Going from `COc1cccc2sc(NC(=O)c3ccc(Br)s3)nc12` to `COc1cccc2sc(Nc3nc(-c4cc5ccccc5oc4=O)cs3)nc12`, the z-score falls from 0.601 to 0.111.

Going from `COc1ccc(-c2nnc(-c3cccs3)o2)cc1OC` to `COc1cc(-c2nnc(-c3cc(OC)c(OC)c(OC)c3)o2)cc(OC)c1OC`, the z-score falls from -0.0864 to -1.02.

Compared with `c1ccc(Nc2nc(-c3ccccn3)cs2)cc1`, `Cc1ccc2oc(-c3cccc(NC(=O)Cc4cccs4)c3)nc2c1` is higher in z-score: -0.545 for the first, 0.0421 for the second.

Going from `CCOc1ccc(NC(=O)CC2C(=O)N(C)C(=S)N2CCCc2ccccc2)cc1` (stereo not drawn) to `CCOCCn1c(CN(Cc2ccccc2)Cc2ccccc2)nc2c1c(=O)n(C)c(=O)n2C`, the z-score rises from 0.36 to 0.389.

Going from `O=C(Cc1c(F)cccc1Cl)c1ccc(O)cc1O` to `CC(=O)NCCOc1ccc2oc3ccccc3c2c1`, the z-score falls from 0.0496 to -0.506.

Compared with `CCOC(=O)c1cccc(NC(=O)C2CCCN2S(=O)(=O)c2cccc3cccnc23)c1` (stereo not drawn), `Cc1ccc2oc(-c3cccc(NC(=S)NC(=O)/C=C/c4ccco4)c3)nc2c1` is lower in z-score: -0.226 for the first, -0.494 for the second.

First: CN(CCOC(=O)C1c2ccccc2Oc2ccccc21)C(C)(C)C
Second: Cc1ccc(-c2nc3ccccc3o2)cc1NC(=S)NC(=O)c1cc2ccccc2o1
The z-score of the first is lower: 0.442 for the first, 2.35 for the second.

First: CNC(=O)CCSc1ccc(C)cc1
Second: Cc1ccc2oc(-c3ccc(C)c(NC(=S)NC(=O)c4cccs4)c3)nc2c1
The z-score of the first is higher: 1.02 for the first, 0.703 for the second.

Compared with `CCN(CC)S(=O)(=O)c1cc(C)c(C)cc1Br`, `CCN(CC)C(=O)CSc1nc2ncccc2[nH]1` is higher in z-score: 0.329 for the first, 1.1 for the second.

Going from `NS(=O)(=O)c1ccc(CCNC(=O)CNC(=O)C2CCCCC2)cc1` to `COc1cc(OC)cc(C(=O)NNC(=O)NC2CCCCC2)c1`, the z-score rises from -0.063 to -0.0486.

Going from `O=C(Nc1cccc(F)c1)NC1(C(=O)N2CCN3CCCC3C2)CCCCC1` (stereo not drawn) to `O=C1c2ccccc2NC(c2cccc(Cl)c2)N1N=C1CCCCCC1` (stereo not drawn), the z-score falls from 0.517 to -0.359.

First: CCOC(=O)CCC(=O)N1CCOCCOCCN(C(=O)CCC(=O)OCC)CCOCC1
Second: CCN(CC)C(=O)C1CC(=O)OC12CCCCC2 (stereo not drawn)
The z-score of the first is higher: -0.107 for the first, -0.477 for the second.

Compared with `CCCCn1c(CN(C)Cc2ccccc2)nc2c1c(=O)n(C)c(=O)n2C`, `Cc1ccc(-c2nc3ccccc3o2)cc1NC(=S)NC(=O)/C=C/c1ccco1` is lower in z-score: 0.165 for the first, 0.0248 for the second.

Compared with `COC(=O)CSc1nc2ncccc2[nH]1`, `CC(C)OC(=O)CSc1nc2ncccc2[nH]1` is lower in z-score: 2.69 for the first, -0.0946 for the second.

Compared with `Cc1cc(C)c2oc(-c3ccc(C)c(NC(=S)NC(=O)/C=C/c4ccco4)c3)nc2c1`, `Cc1ccc(-c2nc3ccccc3o2)cc1NC(=S)NC(=O)c1cccs1` is higher in z-score: -0.0423 for the first, 1.65 for the second.

In the case of `COc1ccc(OC)c(C(=O)COC(=O)C2CC3CCCC(C2)C3=O)c1` (stereo not drawn), the z-score is reported as 1.3.

With `O=C(Nc1ccc(SC(F)F)cc1)C12CCC(CC1)C2` the z-score was 3.38 (active).
In the case of `COc1cccc2sc(Nc3nnc(-c4cccs4)o3)nc12`, the z-score is reported as 17.4 (active).
With `COc1cccc2sc(Nc3nc(-c4ccccn4)cs3)nc12` the z-score was 5.31 (active).
In the case of `COc1ccc(-c2nnc(Nc3nc4c(OC)cccc4s3)o2)cc1`, the z-score is reported as 17.1 (active).
In the case of `CCCCn1c(CN(Cc2ccccc2)Cc2ccccc2)nc2c1c(=O)n(C)c(=O)n2C`, the z-score is reported as 3.38 (active).
For `COCCn1c(CN(Cc2ccccc2)Cc2ccccc2)nc2c1c(=O)n(C)c(=O)n2C`, the z-score was 3.37 (active).
With `Cc1cc(C)c2oc(-c3ccc(C)c(NC(=S)NC(=O)c4cccs4)c3)nc2c1` the z-score was 3.57 (active).
With `Cc1ccc2oc(-c3cccc(NC(=S)NC(=O)c4cccs4)c3)nc2c1` the z-score was 3.78 (active).
